# From PubChem
# Keap1 Nrf2 FP – disrupts human Keap1 binding to Nrf2 peptide; Keap1 Kelch-Nrf2 peptide fluorescence polarization, 1536-well; Q14145; inhibition, % at 9.4 µM; hit rate 0.15% among 340,000; in the data active = inhibition above about 12%;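 note: human Keap1 Kelch domain with fluorescein labeled Nrf2 9mer peptide probe; higher means more block of Keap1 binding to Nrf2 peptide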
# Target sequence (Q14145 whole entry, looked up, the tested form may be a part): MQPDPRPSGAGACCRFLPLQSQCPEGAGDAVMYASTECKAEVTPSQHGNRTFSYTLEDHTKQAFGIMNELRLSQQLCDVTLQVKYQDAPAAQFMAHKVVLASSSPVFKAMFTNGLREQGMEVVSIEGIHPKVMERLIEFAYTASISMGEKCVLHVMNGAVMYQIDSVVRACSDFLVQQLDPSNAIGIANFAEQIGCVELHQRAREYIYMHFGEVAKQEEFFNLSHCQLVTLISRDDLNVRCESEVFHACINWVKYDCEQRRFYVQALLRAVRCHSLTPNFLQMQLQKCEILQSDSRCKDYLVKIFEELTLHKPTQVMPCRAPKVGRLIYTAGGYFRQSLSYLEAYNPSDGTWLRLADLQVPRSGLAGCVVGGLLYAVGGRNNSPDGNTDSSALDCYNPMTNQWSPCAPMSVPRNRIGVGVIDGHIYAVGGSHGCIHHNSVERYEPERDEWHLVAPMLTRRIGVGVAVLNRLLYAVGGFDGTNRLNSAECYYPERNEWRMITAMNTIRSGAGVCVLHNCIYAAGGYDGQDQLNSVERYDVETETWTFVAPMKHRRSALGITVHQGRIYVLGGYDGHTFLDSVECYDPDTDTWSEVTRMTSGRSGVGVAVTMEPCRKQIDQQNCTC
# Cardiac RTF inh – cardiac RTF calcium desensitization | P19429+P45379 | IANBD-labeled cardiac RTF, Ca2+ fluorescence | inhibition, % at 7.15 µM | hit rate 0.12% among 340,000;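 active = inhibition above the mean inhibition of all tested compounds plus 3 SD, cut at about 17% in these data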;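 note: assay run at fixed EC70 calcium of 1.6 mM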
# RTF Ca sens act – cardiac RTF calcium sensitization. P19429+P45379. hit rate 0.24% among 340,000. IANBD-labeled TnC RTF fluorescence at EC20 calcium; 0% EC20 calcium, 100% full calcium. activation, % at 7.2 µM;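 active = activation above the mean over all tested compounds plus 3 SD, cut at about 30% in these data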;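 note: rise in fluorescence read as greater calcium sensitivity of cardiac thin filaments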
# LANA-H2A inh – blocks KSHV LANA binding to histone H2A/H2B | Q9QR71 | cell-free LANA-H2A/H2B peptide, fluorescence polarization | inhibition, % (test concentration not listed) | hit rate 0.6% among 320,000 | AID 2629; in the data active = inhibition mostly above about 10%, no sharp cut-off; inactive = mostly below about 6.7%
# C-LANA FP – blocks KSHV LANA C-terminal domain binding to DNA; hit rate 0.078% among 340,000; inhibition, % at 9 µM; MBP-C-LANA/FAM-LBS DNA binding, fluorescence polarization; AID 504423;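 active = highest replicate inhibition at or above 60% at 9 µM, even if other replicates fall short; inactive = all replicates below 60% inhibition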
# Hits are given with their value; n = inactive; x = not tested or not shown. Hits are enriched below; roughly 0.98% of the tested compounds scored in any of these assays.
SMILES,Keap1 Nrf2 FP,Cardiac RTF inh,RTF Ca sens act,LANA-H2A inh,C-LANA FP
COc1ccc(CCNC(=O)Cc2cc3c(cc2[N+](=O)[O-])OCO3)cc1OC,n,n,n,x,n
COc1ccccc1NC(=O)Nc1ccc2c(c1)nc(C)n2C,n,n,n,n,n
COc1ccc(Cl)cc1NC(=O)c1cc(-c2ccccc2O)n[nH]1,n,n,n,16,n
CC(C)=CCc1c(O)ccc2c1OC(c1ccc(O)c(O)c1)CC2=O (stereo not given),n,n,n,n,n
CCN(CC)c1ccc(S(=O)(=O)N2CCOCC2)cc1NC(=O)CN1CCc2ccccc2C1,n,n,n,33,n
CCN(CC(=O)Nc1ccc(NC(C)=O)cc1)CC(=O)Nc1ccccc1C(=O)c1ccccc1,n,n,n,10,n
O=C(O)CN1C(=O)/C(=C/c2ccc(SCc3ccccc3)o2)SC1=S,n,n,35,x,n
CC12C=CC(=O)C=C1CCC1C2C(O)CC2(C)C1CCC2(O)C(=O)CO (stereo not given),n,n,n,x,n
CCOc1ccc(-c2noc(CCC(=O)NCC3CCCO3)n2)cc1OC (stereo not given),n,n,n,n,n
C=CCSc1nnc(CC(OC)OC)n1-c1ccccc1,n,n,n,n,n
CCN(CC)c1ccc(S(=O)(=O)N2CCOCC2)cc1NC(=O)Cn1nc(C)c([N+](=O)[O-])c1C,n,n,n,n,n
Cc1nc2c(ncn2-c2ccccc2)c(=O)n1NC(=O)CN1CCCCC1,n,n,n,n,n
O=C(c1cc(Br)ccc1Cl)N1CCCC1,n,n,n,11,n
O=C(CN1C(=O)NC2(CCCCCC2)C1=O)NCCc1ccccc1,n,n,n,186,n
O=C(Nc1ccc2ccccc2n1)c1ccccc1Cl,n,n,n,n,n
COc1ccccc1-c1ccc(=O)n(CC(=O)NCc2ccco2)n1,n,n,n,37,n
O=C(Cc1cccs1)Nc1cccc(C(=O)Nc2ccc(C(=O)O)cc2)c1,n,x,x,51,n
CCC(=O)N1CCN(c2ccc(NC(=S)NC(=O)c3cc4ccccc4o3)cc2)CC1,n,n,n,93.6,n
CCc1nnc(N/N=C/c2cc(Br)c(O)cc2O)n1N,n,n,n,n,n
COCCn1c(/C=C/c2ccccc2)nc2ccccc21,n,n,n,-127.1,n
COc1cc(/C=C2/SC(=O)N(CC(=O)N3CCCC3)C2=O)ccc1Oc1ccc([N+](=O)[O-])cn1,n,n,n,n,n
Cc1ccc(S(=O)(=O)N2CCC(C(=O)N/N=C/c3cccn3C)CC2)cc1,n,n,n,n,n
Oc1ccccc1N1CCN(C(=S)Nc2ccc(SC(F)F)cc2)CC1,n,n,n,23.1,n
COc1ccc(OS(=O)(=O)c2c(C)noc2C)cc1,n,n,n,n,n
CN(N=Nc1cccc([N+](=O)[O-])c1)c1ccccc1,n,n,n,n,n
SMILES,Keap1 Nrf2 FP,Cardiac RTF inh,RTF Ca sens act,LANA-H2A inh,C-LANA FP
CCCN1CCC(NC(=O)Nc2ccc([N+](=O)[O-])cc2)CC1,n,n,n,n,n
Brc1ccc(CNCC2CCCO2)cc1 (stereo not given),n,n,n,n,n
CN(C)CCOCCOc1ccc(Cl)cc1Br,n,n,n,12,n
C=CCNc1nc(Nc2ccccc2F)nc(OCC)n1,n,n,n,15.7,n
COc1cc(OC)c(OC)cc1/C=C/C(=O)OCC(=O)Nc1c(C)n(C)n(-c2ccccc2)c1=O,n,n,n,x,n
O=c1oc2cc(O)ccc2cc1-c1nc2c(s1)CCc1ccccc1-2,n,n,897,n,n
C=CCn1c(=O)/c(=C/c2cc(OC)c(OC)c(OC)c2)s/c1=C(/C#N)c1nc2ccccc2n1C,30,n,37,n,n
CCOc1ccc(C2C=C(c3ccc(F)cc3)Nc3ncnn32)cc1 (stereo not given),n,n,n,n,n
Cc1ccc(C(=O)N2C(=O)c3cccc(N)c3C2=O)o1,n,n,n,19.6,n
CC(=O)Nc1ccc(C(=O)NC2CCCC2)cc1,n,n,n,n,n
